Measured values from PubChem BioAssay AID1117319 (Southern Research Institute, 2015).
The whole screen tested about 260,000 compounds, of which about 1,500 (0.58%) were called active. Not shown: some 5% with an inconclusive outcome.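 How the source made its calls: active means inhibition above a set limit at one or more doses, reproduced on every date tested; inconclusive means results disagree between test dates, or hit never tested in dose response; inactive means the rest.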 Only a sample is shown. Results with a measured potency or affinity are listed apart.

These molecules were tested against Virion infectivity factor (Human immunodeficiency virus type 1 group M subtype B (isolate BH10)) + Virion infectivity factor (Human immunodeficiency virus type 1 group M subtype B (isolate BRU/LAI)) + Virion infectivity factor (Human immunodeficiency virus type 1 group M subtype B (isolate PCV12)) + Virion infectivity factor (Human immunodeficiency virus type 1 group M subtype B (isolate HXB2)) + DNA dC->dU-editing enzyme APOBEC-3G (Homo sapiens) (UniProt P69720+P69721+P69722+P69723+Q9HC16) (assay: inhibitors of Vif binding to APOBEC3G peptide, primary screen, biochemical, TR-FRET, GST-Vif 1-94, biotin-A3G peptide, dose response retest (AID 1117319;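 further: Vif residues 1-94 fused to GST binding biotinylated APOBEC3G peptide 110-148; 0% = full assay without inhibitor and 100% = GST in place of GST-Vif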)). Details: active compounds read high.

inhibition, inactive:
O=C(OCc1csc(-c2ccccc2)n1)c1ccc(O)cc1 -8.63%
O=C1c2ccccc2C(=O)N1CCCCON1C(=O)c2ccccc2C1=O -9.96%
O=C1c2ccccc2C(=O)N1CCCON1C(=O)c2ccccc2C1=O -6.06%
CCC(C)NC(=O)C(Cc1ccccc1)NS(=O)(=O)c1ccc2c(c1)CCC(=O)N2 (configuration not stated) -0.93%
CCC(=O)NCc1c(Cl)cccc1-n1cccc1 -0.31%
CC(C)=CC(=O)NCc1c(Cl)cccc1-n1cccc1 -7.14%
CC(C)(C)c1cc(CCC(=O)N2CCNCC2)c(C(C)(C)C)cc1O -5.87%
Cc1ccc(S(=O)(=O)N2CCN(C(=O)c3cccc(-n4cccc4)c3)CC2)cc1 13.6%
O=C(c1cccc(-n2cccc2)c1)N1CCN(S(=O)(=O)c2ccccc2Br)CC1 -0.78%
CCc1cccc2c(SCC(=O)NCC3CCCO3)nc(-c3ccc(F)cc3)nc12 (configuration not stated) -2.63%
O=C(NCCn1cc(SCc2ccccc2F)c2ccccc21)c1c(F)cccc1F 23.7%
CCN(CC)c1ccc(/C=N/N2C(=O)c3ccccc3C2=O)cc1 0.19%
CSc1ccc(/C=N/n2c(C)cc(C)cc2=O)cc1 -2.42%
CC(C(=O)OCC(=O)N(C)C1(C#N)CCCCC1)N1C(=O)c2ccccc2C1=O (configuration not stated) -0.19%
Fc1ccc(CSc2nnc(-c3ccccn3)o2)cc1 -5.79%
O=C1c2ccccc2CC1Sc1nnc(-c2ccncc2)o1 (configuration not stated) 8.68%
COc1ccc(N=C2SC(C(=O)Nc3ccc(C(=O)O)cc3)CC(=O)N2Cc2cccs2)cc1 (configuration not stated) -11.4%
Cc1ccc(C)c(NC(=O)C2CCN(S(=O)(=O)c3ccc4c(c3)NC(=O)CO4)CC2)c1 -1.93%
COc1ccc(C(=O)CSc2nnc(-c3ccco3)n2C)cc1 7.51%
Cc1ccc(C(=O)CSc2nnc(-c3ccco3)n2C)cc1 11.4%
O=C(OC(C(=O)NCc1ccco1)c1ccc(Cl)cc1)c1cccs1 (configuration not stated) 4.09%
CC(C)(C)NC(=O)C(c1ccc(O)cc1)N(C(=O)CCC(=O)Nc1ccccn1)c1ccc(F)cc1 (configuration not stated) 16.4%
O=C(Nc1ccc2nsnc2c1)N1CCCCCC1 21.1%
Cc1nc2ccc(NC(=O)N3CCCCC3)cc2nc1C 1.22%
CCOC(=O)C1CCN(C(=O)Nc2ccc3nccnc3c2)CC1 -4.96%
CCOC(=O)C1CCN(C(=O)Nc2ccc3nc(C)c(C)nc3c2)CC1 8.59%
CCn1nnnc1NC(=O)c1cc(Cl)c(OC)c(Cl)c1 0.23%
Cc1noc(C(=O)NCC2CCCO2)c1Cl (configuration not stated) 2.96%
COc1ccc(-n2nnc3c(SCC(=O)OCc4ccccc4)ncnc32)cc1 0.84%
C=CCNC(=O)O/N=C/c1csc([N+](=O)[O-])c1 -6.03%
CC(C)(C)c1ccc(C(=O)N/N=C/c2ccc(OCCCF)cc2)cc1 -1.58%
CCOc1ccc(NC2=CC(=O)C(=O)c3ccccc32)cc1 3.36%
CCOc1ccccc1NCN1C(=O)c2ccccc2C1=O -5.06%
O=C(NC(=S)Nc1ccccc1O)c1cccnc1 -2.04%
COc1ccc(NC(=O)c2oc3ccccc3c2C)c(OC)c1 3.61%
COc1ccccc1NC(=O)c1oc2ccccc2c1C -8.43%
Cc1nn(-c2cccc(Cl)c2)nc1C(=O)Nc1cccc(C(=O)NC2CC2)c1 -8.35%
O=[N+]([O-])c1ccc(N=Nc2ccc(O)cc2O)cc1 27.8%
O=[N+]([O-])c1cccc(N=Nc2ccc(O)cc2O)c1 5.74%
Oc1ccc(N=Nc2ccc3c(c2)OCCO3)c(O)c1 6.46%
Oc1ccc(N=Nc2ccc(Br)cc2)c(O)c1 -5.68%
Clc1cccc(CSc2nnc(-c3c[nH]c4ccccc34)o2)c1 -5.82%
Cc1ccc(-c2nc(C#N)c(N3CCCCC3)o2)cc1 -10.2%
CC(=O)N1CCc2ccc(NC(=O)c3c(-c4c(Cl)cccc4Cl)noc3C)cc21 -4.69%
O=[N+]([O-])c1ccc2nc(C3CCCCC3)[nH]c2c1 -11.7%
COc1cccc(C(=O)Nc2ccc3nc(N4CCOCC4)cc(C)c3c2)c1 -4.42%
CN(C)/C=C/C(=O)c1ccc(Br)cc1 -1.28%
O=C(NCCO)C1COc2ccccc2O1 (configuration not stated) -2.17%
O=C(CSc1nnnn1C1CC1)N1CCN(c2ccccc2F)CC1 -1.62%
On1nnc2c3ccccc3c3ccccc3c21 0.98%
O=C(O)C1CCCCN1C(=O)c1ccc(S(=O)(=O)N2CCCCCC2)cc1 (configuration not stated) -3.6%
COc1ccc2c(c1)CCCC(Br)C2=O (configuration not stated) 11.8%
COc1cc2c(cc1OC)C(=O)CCC2 -1.94%
O=C(O)c1cccc2c1C(=O)c1ccc(N3CCN(Cc4ccc5c(c4)OCO5)CC3)cc1S2(=O)=O 1.13%
Cc1cccc2cc(CN(CCCO)C(=O)Nc3ccc(Cl)cc3)c(=O)[nH]c12 13.2%
C/C(=N\NC(=O)c1cc(C2CC2)nc2ccccc12)c1ccc(C)s1 5.05%
CC1=CC(=Nc2c(C)n(C)n(-c3ccccc3)c2=O)C=C(C)C1=O 16.9%
CCC(C)C1=CC(=Nc2c(C)n(C)n(-c3ccccc3)c2=O)C=C(C(C)CC)C1=O (configuration not stated) 9.76%
Cc1c(N=C2C=CC(=O)c3ccccc32)c(=O)n(-c2ccccc2)n1C 25%
Cc1c(N=c2c(=O)c3ccccc3c2=O)c(=O)n(-c2ccccc2)n1C 23.7%
CC(=O)NC1=NN(C(C)=O)C(C)(c2cccs2)S1 (configuration not stated) 2.86%
Cc1cc(=O)oc2cc(NC(=O)c3ccnn3C)ccc12 -5.65%
Cc1ccc(C)c(Cn2nnc3c(=O)[nH]c(C4CCN(S(=O)(=O)c5ccc(S(=O)(=O)NC6CC6)cc5)CC4)nc32)c1 -11.5%
O=C(CN1CCN(S(=O)(=O)c2ccc(Cl)s2)CC1)N1CCOCC1 7.26%
O=C(CN1CCN(S(=O)(=O)c2ccc(Cl)cc2)CC1)NCc1cccs1 0.29%
CC(C)Nc1nc(-c2ccccc2)nnc1-c1ccccc1 -7.57%
O=C(O)/C=C/C(=O)Nc1ccc(SC(F)(F)C(F)(F)C(F)(F)F)cc1 -1.48%
CCN(CC)CCN1C(=O)c2ccccc2NC1c1ccc(C)cc1 (configuration not stated) 0.09%
CCN(CC)CCN1C(=O)c2ccccc2NC1c1ccc(F)cc1 (configuration not stated) 1.63%
CC/C(C)=N/Nc1ccc(S(=O)(=O)N2CCCC2)cc1[N+](=O)[O-] 0.9%
CC1CCCN(C(=O)c2ccc(CNc3c(N4CCCCC4)c(=O)c3=O)cc2)C1 (configuration not stated) 4.47%
CC1CCN(C(=O)c2ccc(CNc3c(N4CCCC4)c(=O)c3=O)cc2)CC1 5.36%
Cn1c(N)c(C(=O)COC(=O)C2CCCC2)c(=O)n(C)c1=O 0.6%
Cn1c(N)c(C(=O)COC(=O)C2CCC(C(C)(C)C)CC2)c(=O)n(C)c1=O (configuration not stated) 15.1%
COc1ccc(S(=O)(=O)N2CCC3(CC2)CC(=O)c2ccccc2O3)cc1OC 5.1%
C=CCN1C(=O)S/C(=C\c2ccc(N3CCOCC3)cc2C)C1=O -1.96%
CCN1C(=O)S/C(=C\c2ccc(N3CCOCC3)cc2C)C1=O 15.3%
Cc1cc(=O)oc2c(CN3CCN(C)CC3)c(O)c(Cl)cc12 -0.71%
COc1ccccc1NC(=S)NN1CCN(C)CC1 -0.89%
O=C(Nc1ccc2ccccc2c1)c1cccnc1 -0.18%
Nc1ccc(C(=O)Nc2ccc3nc(-c4cccnc4)[nH]c3c2)cc1 1.2%
CC/C(=N\NC(=O)CSc1ncccn1)c1ccc2c(c1)OCCO2 4.58%
COc1ccc(-n2c(Cc3cc(=O)[nH]c(=O)[nH]3)nnc2SCC(=O)NC2CCCC2)cc1 2.26%
COc1ccc2cc(CN(Cc3ccco3)C(=S)NCC3CCCO3)c(=O)[nH]c2c1 (configuration not stated) -22.6%
CC(=O)Nc1ccc(S(=O)(=O)N2CCc3ccccc3C2)cc1 21.6%
O=C(O)Cc1ccc(N=Cc2c(O)ccc3ccccc23)cc1 5.87%
NS(=O)(=O)c1ccc(N=Nc2c(O)c(C(=O)O)cc3ccccc23)cc1 24.6%
Cn1cnnc1SCC(=O)Nc1ccccc1C(=O)NC1CCCC1 7.03%
CC(=O)Nc1cccc(C(=O)NCC2(N3CCCCC3)CCCCC2)c1 3.75%
COc1ccc(Oc2ccc(C(F)(F)F)cc2NC(=O)c2ccc(OC)cc2)cc1 -13.5%
O=Cc1cnc(N2CCCCC2)s1 -7.46%
CN1CCN(c2ncc(CN3C(=O)c4ccccc4C3=O)s2)CC1 1.36%
CN1CCN(C2=C(Cl)C(=O)N(C3CCCCC3)C2=O)CC1 20.6%
Cc1ccccc1N1C(=O)C(Cl)=C(N2CCCCCC2)C1=O 4.9%
Clc1cccc2sc(N3CCCCC3)nc12 0.64%
CC(=O)c1cnc(N(C)C)s1 -3.71%
O=C(CN1CCc2ccccc21)NN1CC(=O)N(c2ccccc2)CC1=O 1.28%
